From PubChem BioAssay
Many of the other results were omitted from the sample, so hits are more common in it than they were.
Methyltransferases: Primary Screen for Target Class Profiling of Small Molecule Inhibitors of Methyltransferases; purified enzyme, MTase-Glo SAH luminescence; active compounds read low; calls only at 40 µM; 25,000 compounds, 3.9% hits; AID 1745853, 2022; call rule not given here
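Each enzyme was reacted with SAM and its substrate, with compounds tested once at 40 uM; SAH formed was read by MTase-Glo luminescence.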
Active calls of the source: *; i = inactive; + = active, no number. % is set by controls: 0 for no effect and ±100 for the full control effect.

SMILES	Methyltransferases
CC1(COCC2CC2)COc2ccc(C(=O)Nc3cccc([S+](C)(=O)[O-])c3)cc2N1 (configuration not stated)	i
CCCn1c(=O)c2cc(F)ccc2n2c(SCC(=O)NC3CCCCC3)nnc12	i
CCN(CC)C(=O)[C@@H](C)C1CC[C@@]2(C)CC[C@H](NC(=O)c3ccncc3)[C@@H](C)[C@@H]2[C@H]1O (some centres not stated)	i
CCOCCCN1C(=O)c2cc(-c3ccccc3)nn2CC1(C)C(=O)NCc1ccccc1OC (configuration not stated)	i
COC(=O)CCC1(C)C(C(C)(C)O)C(O)CC2(C)Oc3c(C)c4c(c(OC)c3CC21)C(=O)OC4 (configuration not stated)	i
CC1(C(=O)NC2CCCCC2)Cn2c(nc3ccccc32)C(=O)N1Cc1ccccc1F (configuration not stated)	i
COC(=O)C(Cc1c[nH]c2ccccc12)NC(=O)c1ccc(Br)cc1 (configuration not stated)	i
O=C(CCC1CCN(S(=O)(=O)c2ccccc2F)CC1)NCCCN1CCCC1=O	i
CC(=O)Nc1cccc(C(=O)NCc2nn(Cc3ccccc3)c3ccccc23)c1	i
CN(C)C(=O)Nc1cccc(-c2ccc(N(C)C)cc2)c1	i
CN(C)C/C=C/C(=O)Nc1cc2c(Nc3ccc(F)c(Cl)c3)ncnc2cc1OC1CCOC1 (configuration not stated)	+
CCC(C)NC(=O)c1ccc2c(=O)n(C)c3nn(CC(=O)c4cccc(OC)c4)c(=O)n3c2c1 (configuration not stated)	i
COc1ccc(CN2C(=O)c3cc4ccccc4n3CC2(C)C(=O)NCc2ccccc2)cc1OC (configuration not stated)	+
Cc1ccc(C)c(NC(=O)Cn2c(=O)oc3cc(S(=O)(=O)N4CCCC4)ccc32)c1	i
CC(=O)NC(Cc1c[nH]c2ccccc(=O)c12)C(=O)O (configuration not stated)	+
CCOc1ccccc1CN1C(=O)c2cc(-c3cccs3)nn2CC1(C)C(=O)NC1CCCCC1 (configuration not stated)	i
COc1cccc(CNC(=O)c2ncn3c2C(=O)N(C2CC2)C(C)(C(=O)NCc2ccccc2Cl)C3)c1 (configuration not stated)	i
Cc1ccc2c(c1)c(-n1cccc1)c1n2CC(C)(C(=O)NC2CCC(C)CC2)N(Cc2ccco2)C1=O (configuration not stated)	i
CCOc1ccc(NC(=O)c2cc3n(n2)CC(C)(C(=O)NC2CCCC2)N(CC)C3=O)cc1 (configuration not stated)	i
CCOc1ccc(C2c3cccn3-c3sc4c(c3CN2C(=O)Nc2ccc(C(=O)OC)cc2)CCCC4)cc1 (configuration not stated)	i
CC1CCCC(NC(=O)C2(C)Cn3c(cc4sccc43)C(=O)N2Cc2ccccc2)C1C (configuration not stated)	i
CCN1C(=O)c2cc(C(=O)NCc3cccc(OC)c3)nn2CC1(C)C(=O)NC1CCCC1 (configuration not stated)	i
CCCN(CCC)CCN1C(=O)c2cc3sccc3n2CC1(C)C(=O)NC1CCCCCC1 (configuration not stated)	i
C=CCn1c(=O)c2ccc(C(=O)NC(C)CC)cc2n2c(=O)n(CC(=O)NC(C)CC)nc12 (configuration not stated)	i
CC(C)OCCCn1c(=O)c2ccccc2n2c(SCC(=O)Nc3ccc(Cl)cc3)nnc12	i
SMILES	Methyltransferases
CC(C)(C)c1cc2n(n1)CC(C)(C(=O)NC1CCCCC1)N(Cc1ccccc1F)C2=O (configuration not stated)	i
Cc1cccc(Cn2nc3n(C(C)C)c(=O)c4ccc(C(=O)NCC(C)C)cc4n3c2=O)c1	i
O=C(Nc1nn(Cc2ccccc2)c2cccc(N3CCOCC3)c12)C1CCC1	i
CCCn1c(=O)c2ccc(C(=O)NC(C)C)cc2n2c(SCC(=O)c3ccccc3)nnc12	i
COc1ccc2c(c1)N1C(=O)C[C@@]34C=CC[N@+]5([O-])CC[C@H]2[C@H](CC3)[C@@]145	i
CCc1ccc(S(=O)(=O)c2nnn3c2nc(N2CCN(CC)CC2)c2cc(Cl)ccc23)cc1	i
CC1=CC(=O)C2(OC3OC(C)C(O)C(OC(=O)/C=C/c4ccccc4)C3O)C=COC(OC3OC(CO)C(O)C(O)C3O)C12 (configuration not stated)	+
CC(C)CNC(=O)c1ccc2c(=O)n(CC(C)C)c3nn(Cc4ccccc4Cl)c(=O)n3c2c1	i
COc1ccc2nc3n[nH]c(C)c3c(NCCOCCO)c2c1	+
COc1cccc2c1OCCCN(Cc1cn(-c3ccccc3)nn1)C2	i
CN1CCN(CCCN2c3ccccc3Sc3ccc(Cl)cc32)CC1	i
Cc1cc(Nc2ccc(NC(=O)c3ccc(Nc4ccnc5ccccc45)cc3)cc2)nc(N)n1	+
CCOC(=O)c1cc2n(n1)CC(C)(C(=O)NC1CCC(C)CC1)N(c1cccc(Cl)c1C)C2=O (configuration not stated)	i
CCN1CCN(C(=O)c2cc3n(n2)CC(C)(C(=O)NCc2ccc(F)cc2)N(C)C3=O)CC1 (configuration not stated)	i
COC(=O)c1ncn2c1C(=O)N(c1ccc(F)cc1)C(C)(C(=O)NC1CCCC1)C2 (configuration not stated)	i
COc1cccc(CNC(=O)c2cc3n(n2)CC(C)(C(=O)NCc2ccccc2)N(C)C3=O)c1 (configuration not stated)	i
COc1cc(OC)c(N2C(=O)CSc3c(c4ccccc4n3C)C2C(=O)NCc2ccccc2)cc1Cl (configuration not stated)	i
Cn1c(=O)c2ccc(C(=O)NC3CCCCC3)cc2n2c(=O)n(CC(=O)Nc3ccccc3)nc12	i
CC(C)N(CCCNC(=O)Nc1ccc(C(C)(C)C)cc1)C[C@H]1O[C@@H](n2cc(Br)c3c(N)ncnc32)[C@H](O)[C@@H]1O	+
C=CCn1c(=O)c2cnc(Nc3ccc(N4CCN(C)CC4)cc3)nc2n1-c1cccc(C(C)(C)O)n1	+
COC(=O)c1ccc([C@@H]2Nc3c(OC)cccc3[C@@H]3C=CC[C@@H]32)cc1	i
CSc1ccc2c(c1)C(N1CCN(C)CC1)Cc1ccccc1S2 (configuration not stated)	+
CC(=O)/C=C/C1(O)C(C)=CC(=O)CC1(C)C (configuration not stated)	i
CC1CCCCC1NC(=O)C1(C)Cn2c(ccc2-c2ccco2)C(=O)N1Cc1ccccn1 (configuration not stated)	i
COc1ccccc1CNC(=O)C1(C)Cn2nc(-c3ccccc3)cc2C(=O)N1CCc1ccco1 (configuration not stated)	i
SMILES	Methyltransferases
CCS(=O)(=O)N1CCN(c2ccc(Nc3ncc(C(N)=O)c(NC4CC4)n3)cc2)CC1	+
Cc1sc2ncn(CC(=O)NCc3ccc4c(c3)OCO4)c(=O)c2c1S(=O)(=O)N1CCC(C)CC1	i
C=C1C(=O)O[C@@H]2[C@H]1[C@H](O)C[C@]1(C)[C@@H](O)CC=C(C)[C@@H]21	i
COc1ccc2c(c1)CC(NS(=O)(=O)c1ccc(C)cc1)CO2 (configuration not stated)	i
CCN1C(=O)c2cc(C(=O)Nc3ccc(F)cc3)nn2CC1(C)C(=O)NC1CCCC1 (configuration not stated)	i
O=C(O[C@@H]1O[C@H](CO)[C@@H](O)[C@H](O)[C@H]1O)c1c(O)cc(O)cc1/C=C/c1ccccc1	+
NC(=O)N1CCC(CC(=O)N2CCC(C3c4ncc(Br)cc4CCc4cc(Cl)cc(Br)c43)CC2)CC1 (configuration not stated)	+
COc1ccc(CNC(=O)c2cnc3c(c2)N(C(=O)CCc2ccccc2)CCC3)cc1OC	i
